57 compounds from PubChem BioAssay AID1490 (National Center for Advancing Translational Sciences (NCATS), 2009) can be followed below.

The whole screen tested about 310,000 compounds, of which about 11,000 (3.5%) were called active. Not shown: some 4% with an inconclusive outcome. This is one part of a sample in which actives are shown more often than they occur. Where a structure was tested more than once in an assay, its records may differ in their call. Values without a mark were called inactive. Calls follow the shape of the dose curve; as a rule, active = well fitted inhibition curve with a large enough effect; inconclusive = small, poorly fitted or top-dose-only effect, or another doubt; inactive = no such curve, though single readings can be large or run the other way.
Potency is read from the fitted curve at half-maximal effect.

This assay deals with 4'-phosphopantetheinyl transferase ffp (Bacillus subtilis) (UniProt Q9F4F7). In words: qHTS Assay for Inhibitors of Bacillus subtilis Sfp phosphopantetheinyl transferase (PPTase).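 Also: the enzyme is Sfp with the accession as filed and its product quenches rhodamine fluorescence.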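 As to largest response in the series, negative = inhibition: 0% = enzyme reaction without inhibitor and -100% = no enzyme wells.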 The following applies: Biochemical Sfp PPTase activity. Summed up: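 Fluorescence-quenching assay: 15 nM Sfp-PPTase preincubated 15 min at room temperature with compound, then 5 uM rhodamine-CoA and 12.5 uM BHQ-2-labelled YbbR peptide added. Fluorescence (ex 525/em 598 nm) read at start and after 30 min; difference gives rate.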
Take `Cc1cc(C)cc(OCC(=O)NC(C)c2ccccc2)c1` (stereo not drawn): the largest response in the series, negative = inhibition was -3.71%. On the same count and under the same terms, for `COC(=O)c1cccc(N(CC(=O)NCC2CCCO2)C(=O)CCC(=O)Nc2cc(C)on2)c1` (stereo not drawn) the value was -5.12%. Turning to `Cc1ccc(OCc2nnc(SC3CCc4ccccc4C3=O)n2C)cc1` (stereo not drawn), the Potency was 25.1 µM (active).

In the case of `O=C(CC1C(=O)NCCN1C(=O)c1ccc([N+](=O)[O-])cc1)Nc1cccc(Cl)c1` (stereo not drawn), the largest response in the series, negative = inhibition is 5.33%. In the case of `O=C(c1ccc(S(=O)(=O)c2ccccc2)cc1)N1CCCCCC1`, the largest response in the series, negative = inhibition was -3.64%. On to `O=C(O)c1c(NC(=O)N2CCCC2)sc2c1CCCC2`, for which the largest response in the series, negative = inhibition was -9.57%. On to `COc1ccccc1CN1CCN(Cc2cc(OC)c(OC)cc2OC)CC1`, for which the Potency is 79.4 µM (active). With `CCn1c(SCC(=O)Nc2ccc3c(c2)OCCO3)nnc1C(C)C`, the largest response in the series, negative = inhibition is 18.9%.

Turning to `COc1cccc(OC)c1C(=O)NC(=S)NCc1ccco1`, the largest response in the series, negative = inhibition is -3.61%. For the compound `CCn1c2ccc(F)cc2c2nnc(SCCN3CCOCC3)nc21`, the largest response in the series, negative = inhibition was -2.54%. For the compound `Cc1ccccc1NC(=O)c1cc(S(=O)(=O)Nc2cccc(C(=O)O)c2)ccc1Cl`, the largest response in the series, negative = inhibition is 17.9%. `COc1cc(=O)[nH]c(=O)n1C(=O)Cc1ccccc1`: the largest response in the series, negative = inhibition is 9.86%.

`CCOC(=O)c1sc(=S)n2c1[nH]c(=O)c1ccc(C(=O)OC)cc12`: the Potency was 15.8 µM (active).

Regarding `O=C(COc1ccc(Cl)cc1)Nc1ccc2oc(=O)ccc2c1`, the largest response in the series, negative = inhibition is -10.1%. On the same count and under the same terms, for `CCN(CC)c1ccc2cc(C(N)=O)/c(=N\NC(=O)c3ccncc3)oc2c1` the value was -4.99%; for `O=C1CCC(=O)N(c2ccccc2)N1`, -3.33%. `CCCN1CC=C2C(C#N)=C(N)C(C#N)(C#N)C(c3cc(OC)ccc3OC)C2C1` (stereo not drawn): the largest response in the series, negative = inhibition was -12.4%. As for `COc1ccc(C2(O)C(=O)Nc3ccccc32)cc1` (stereo not drawn), the largest response in the series, negative = inhibition was 5.11%. Take `CCOc1ccccc1N1CCN(C(=S)Nc2ccc(S(N)(=O)=O)cc2)CC1`: the largest response in the series, negative = inhibition was -3.97%. In the case of `O=C(Cc1ccccc1)n1nc(-c2ccccc2)nc1NCc1ccco1`, the largest response in the series, negative = inhibition is 0.0328%. As to `Cc1cccc(COc2ccccc2/C=N/Nc2ccc([N+](=O)[O-])cc2)c1`, the largest response in the series, negative = inhibition is 24.5%. On to `O=C(c1ccc[nH]c1=S)N1CCN(S(=O)(=O)c2ccc(Br)cc2Cl)CC1`, for which the Potency was 79.4 µM (active). On to `Cc1cccnc1NC(=O)CSc1nnc(COc2ccc(C(C)C)cc2)n1C`, for which the largest response in the series, negative = inhibition was -2.86%. For the compound `COC(=O)c1ccc(CNC(=O)c2ccc3oc(C(C)C)nc3c2)cc1`, the largest response in the series, negative = inhibition is 14.1%. As to `CC(C)c1cc(C(=O)N/N=C/C(Br)=C/c2ccccc2)n[nH]1`, the largest response in the series, negative = inhibition is 3.6%. For the compound `COCCCNC(=S)NC(=O)c1ccccc1`, the largest response in the series, negative = inhibition was 8.58%. On the same count and under the same terms, the result for `Cc1cc(C(F)(F)F)nn1-c1nc(-c2ccco2)cc(C(F)(F)F)n1` reads 11.9%. On to `CCOC(=O)c1csc(CCNC(=O)c2oc3c(Cl)cc(C)cc3c2C)n1`, for which the largest response in the series, negative = inhibition is -19.2%. As to `CCN(CC)CCN1C(=O)C(=O)/C(=C(/O)c2ccccc2)C1c1ccccc1F` (stereo not drawn), the largest response in the series, negative = inhibition was 4.16%. With `NC(=O)c1c(Nc2nc3c(F)cccc3s2)sc2c1CCCC2`, the Potency was 44.7 µM (active). Take `Cc1nnnn1/C(=C\c1ccccc1)C(=O)OCC(=O)N1CC2(C)CC1CC(C)(C)C2` (stereo not drawn): the Potency was 50.1 µM (active). Turning to `O=C(CN1CCCCCC1)Nc1ccc(Br)cc1[N+](=O)[O-]`, the largest response in the series, negative = inhibition is -3.46%. With `COC(=O)c1ccc2ccccc2c1OC1OC(CO)C(O)C(O)C1NC(C)=O` (stereo not drawn), the largest response in the series, negative = inhibition is 4.77%.

As for `COc1ccc(/C=C2\SC(=S)N(CCC(=O)Nc3ccccn3)C2=O)cc1OC`, the largest response in the series, negative = inhibition was 11%. In the case of `Cc1cc(C)nc(N/N=C/c2c(C)oc3ccccc23)n1`, the largest response in the series, negative = inhibition is -2.54%. On the same count and under the same terms, for `CCC(C)[C@H](NC(=O)N1c2ccccc2NC(=O)[C@@H]1C(C)C)C(=O)N[C@@H](Cc1ccccc1)C(=O)O` (stereo partly drawn) the value was 13.4%; for `O=C(N=C1SC2CS(=O)(=O)CC2N1c1cc(Cl)ccc1Cl)C1CC1` (stereo not drawn), 8.66%. As for `Cc1cc(C)cc(N(CC(=O)NCCSCc2ccco2)S(C)(=O)=O)c1`, the largest response in the series, negative = inhibition was 9.95%.

Turning to `N#CC1=C(N)C(C#N)(C#N)[C@H](c2ccsc2)[C@H]2COCC=C12`, the Potency was 2.51 µM (active).

Regarding `COc1ccc(S(=O)(=O)NCCc2cc3ccc(C)c(C)c3[nH]c2=O)cc1`, the largest response in the series, negative = inhibition is 8.17%. Take `COc1cc(C2C3=C(CCCC3=O)OC3=C2C(=O)CCC3)ccc1OCC(=O)Nc1ccccc1`: the largest response in the series, negative = inhibition is -3.15%. For the compound `Clc1cccc(CN2COc3c(cc(Cl)c4cccnc34)C2)c1`, the largest response in the series, negative = inhibition is -2.55%.

As for `COc1ccc(NC(=S)N2CCCC(CO)C2)c(OC)c1` (stereo not drawn), the largest response in the series, negative = inhibition is -15.1%. Turning to `COc1cccc(-c2coc3cc4oc(=O)c(CC(=O)O)c(C)c4cc23)c1`, the largest response in the series, negative = inhibition is 3.72%. Take `CCOC(=O)c1c(NC(=O)/C=C/c2ccco2)sc(C)c1C`: the largest response in the series, negative = inhibition is -8.04%.

In the case of `O=C(CN1C(=O)COc2ccccc21)NCCN1CCc2ccccc2C1`, the largest response in the series, negative = inhibition is 7.58%. Turning to `Cc1ccc(C2NC(C(=O)O)CS2)cc1` (stereo not drawn), the Potency is 70.8 µM (active). `Cc1cc(C)c2c(=O)[nH]c(SCC(=O)Nc3ccc(Br)cc3)nc2n1`: the largest response in the series, negative = inhibition was 1.73%. Consider `COC(=O)c1ccc(N2CCOCC2)c(NC(=O)c2ccc(Br)o2)c1`, for which the largest response in the series, negative = inhibition is 6.59%. For the compound `COC(=O)c1sc(=S)n(-c2ccccc2)c1N`, the Potency was 31.6 µM (active).

As for `O=C(O)CCCCCCCCc1cn(CN2C(=O)c3ccccc3C2=O)nn1`, the largest response in the series, negative = inhibition was -11%. Take `COC/C=C/C1=CC2=CC(=O)C(C)(OC(=O)CCC(=O)OC)C(=O)C2=CO1` (stereo not drawn): the Potency was 56.2 µM (active) and the largest response in the series, negative = inhibition was -28.3%.

As for `O=C(NCc1ccc(Cl)cc1)c1cc2c(nc3sccn32)s1`, the Potency was 50.1 µM (active). Take `Cc1cccc(C)c1NC(=O)CSc1nc2c([nH]1)c(=O)n(C)c(=O)n2C`: the largest response in the series, negative = inhibition was -3.14%. As to `O=C(c1ccc2ccccc2n1)N1CCN(c2ccccc2Cl)CC1`, the largest response in the series, negative = inhibition was -10.1%. With `S=C(c1ccccc1)N1CCCC1`, the largest response in the series, negative = inhibition was 9.23%. As to `CCOC(=O)c1cccc(NS(=O)(=O)c2c(C(=O)N3CCCCCC3)c(C)n(C)c2C)c1`, the largest response in the series, negative = inhibition was 2.36%.
